Measurements: the supplement of paper PMC12282887
± gives the standard deviation of the averaged measurements.

Legend:
Assay in all cases: promoter activity interaction Z-score (Lux/OD deviation from empty-vector control); higher = stronger promoter induction by the compound
[1] = test system: E. coli BW25113 tolCp lux reporter
Procedure, shortened: (§1)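 E. coli BW25113 luxCDABE reporter strains grew at 37°C in 40 µl LB Lennox in 384-well plates, with OD600 and luminescence read every 30 min for 12 h. After integration over 0–8 h for wild type or 1–9 h for deletion strains, wells under 10% of the median growth value were removed. Each score is the Z-transformed residual of growth-normalised luminescence fitted against a control.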

[2] = test system: E. coli BW25113 acrABp lux reporter
Procedure, shortened: as §1

[3] = test system: E. coli BW25113 micFp lux reporter
Procedure, shortened: as §1

[4] = test system: E. coli BW25113 ompFp lux reporter
Procedure, shortened: as §1

[5] = test system: E. coli BW25113 robp lux reporter
Procedure, shortened: as §1

[6] = test system: E. coli BW25113 soxSp lux reporter
Procedure, shortened: as §1

[7] = 35.6 µg/ml, genetic background: wild type
[8] = 35.6 µg/ml, genetic background: ΔmarA
[9] = 35.6 µg/ml, genetic background: Δrob
[10] = 35.6 µg/ml, genetic background: ΔsoxS
[11] = 71.1 µg/ml, genetic background: wild type
[12] = 71.1 µg/ml, genetic background: ΔmarA
[13] = 71.1 µg/ml, genetic background: Δrob
[14] = 71.1 µg/ml, genetic background: ΔsoxS
[15] = 142.3 µg/ml, genetic background: wild type
[16] = 142.3 µg/ml, genetic background: ΔmarA
[17] = 142.3 µg/ml, genetic background: Δrob
[18] = 142.3 µg/ml, genetic background: ΔsoxS
[19] = 284.5 µg/ml, genetic background: wild type
[20] = 284.5 µg/ml, genetic background: ΔmarA
[21] = 284.5 µg/ml, genetic background: Δrob
[22] = 284.5 µg/ml, genetic background: ΔsoxS

SMILES: Nc1ccc(C(=O)O)c(O)c1 [4-Aminosalicylic acid]
- promoter activity interaction Z-score ([1]; 76.6 µg/ml, genetic background: Δrob): 1.64 ± 0.41
- promoter activity interaction Z-score ([1]; 76.6 µg/ml, genetic background: ΔsoxS): -0.423 ± 0.15
- promoter activity interaction Z-score ([1]; 153.1 µg/ml, genetic background: wild type): 0.606 ± 0.32
- promoter activity interaction Z-score ([1]; 153.1 µg/ml, genetic background: ΔmarA): 0.0837 ± 0.18
- promoter activity interaction Z-score ([1]; 153.1 µg/ml, genetic background: Δrob): 0.207 ± 0.77
- promoter activity interaction Z-score ([1]; 153.1 µg/ml, genetic background: ΔsoxS): 1.76 ± 0.4

SMILES: CC[C@H](C)[C@H](N)C1=N[C@H](C(=O)N[C@@H](CC(C)C)C(=O)N[C@H](CCC(=O)O)C(=O)N[C@H](C(=O)N[C@H]2CCCCNC(=O)[C@H](CC(N)=O)NC(=O)[C@@H](CC(=O)O)NC(=O)[C@H](Cc3cnc[nH]3)NC(=O)[C@@H](Cc3ccccc3)NC(=O)[C@H]([C@@H](C)CC)NC(=O)[C@@H](CCCN)NC2=O)[C@@H](C)CC)CS1 [Bacitracin]
- promoter activity interaction Z-score [2, 7]: 0.238 ± 0.011
- promoter activity interaction Z-score [2, 8]: 0.0967 ± 0.69
- promoter activity interaction Z-score [2, 9]: 0.103 ± 0.11
- promoter activity interaction Z-score [2, 10]: -0.486 ± 0.28
- promoter activity interaction Z-score [2, 11]: -0.189 ± 0.25
- promoter activity interaction Z-score [2, 12]: -0.152 ± 0.45
- promoter activity interaction Z-score [2, 13]: -0.3 ± 0.21
- promoter activity interaction Z-score [2, 14]: -0.354 ± 0.56
- promoter activity interaction Z-score [2, 15]: -0.563 ± 0.27
- promoter activity interaction Z-score [2, 16]: 0.111 ± 0.27
- promoter activity interaction Z-score [2, 17]: -0.64 ± 0.089
- promoter activity interaction Z-score [2, 18]: -0.484 ± 0.29
- promoter activity interaction Z-score [2, 19]: -0.416 ± 0.21
- promoter activity interaction Z-score [2, 20]: -0.491 ± 0.073
- promoter activity interaction Z-score [2, 21]: -0.296 ± 0.36
- promoter activity interaction Z-score [2, 22]: 0.474 ± 0.51
- promoter activity interaction Z-score [3, 7]: -0.0989 ± 0.035
- promoter activity interaction Z-score [3, 8]: -0.0164 ± 0.05
- promoter activity interaction Z-score [3, 9]: 0.0475 ± 0.15
- promoter activity interaction Z-score [3, 10]: -0.478 ± 0.18
- promoter activity interaction Z-score [3, 11]: -0.268 ± 0.032
- promoter activity interaction Z-score [3, 12]: -0.0396 ± 0.049
- promoter activity interaction Z-score [3, 13]: -0.239 ± 0.028
- promoter activity interaction Z-score [3, 14]: -0.278 ± 0.083
- promoter activity interaction Z-score [3, 15]: -0.506 ± 0.083
- promoter activity interaction Z-score [3, 16]: -0.139 ± 0.089
- promoter activity interaction Z-score [3, 17]: -0.177 ± 0.087
- promoter activity interaction Z-score [3, 18]: -0.0874 ± 0.23
- promoter activity interaction Z-score [3, 19]: 0.124 ± 0.091
- promoter activity interaction Z-score [3, 20]: -0.167 ± 0.014
- promoter activity interaction Z-score [3, 21]: -0.188 ± 0.095
- promoter activity interaction Z-score [3, 22]: 0.2 ± 0.17
- promoter activity interaction Z-score [4, 7]: 0.637 ± 0.23
- promoter activity interaction Z-score [4, 8]: 0.358 ± 0.11
- promoter activity interaction Z-score [4, 9]: 0.253 ± 0.87
- promoter activity interaction Z-score [4, 10]: -0.738 ± 0.32
- promoter activity interaction Z-score [4, 11]: 0.389 ± 0.42
- promoter activity interaction Z-score [4, 12]: 0.103 ± 0.39
- promoter activity interaction Z-score [4, 13]: -0.153 ± 0.32
- promoter activity interaction Z-score [4, 14]: -0.256 ± 0.011
- promoter activity interaction Z-score [4, 15]: -0.463 ± 0.37
- promoter activity interaction Z-score [4, 16]: 0.405 ± 1.2
- promoter activity interaction Z-score [4, 17]: -0.823 ± 0.087
- promoter activity interaction Z-score [4, 18]: 0.0137 ± 0.45
- promoter activity interaction Z-score [4, 19]: 1.52
- promoter activity interaction Z-score [4, 20]: 0.962 ± 0.71
- promoter activity interaction Z-score [4, 21]: 1.05 ± 1.1
- promoter activity interaction Z-score [4, 22]: 1.9 ± 0.51
- promoter activity interaction Z-score [5, 7]: 0.859 ± 0.14
- promoter activity interaction Z-score [5, 8]: -0.334 ± 0.088
- promoter activity interaction Z-score [5, 9]: 0.568 ± 0.89
- promoter activity interaction Z-score [5, 10]: 0.00456 ± 0.7
- promoter activity interaction Z-score [5, 11]: 0.186 ± 0.99
- promoter activity interaction Z-score [5, 12]: 0.452 ± 0.16
- promoter activity interaction Z-score [5, 13]: 0.266 ± 0.06
- promoter activity interaction Z-score [5, 14]: -0.45 ± 0.04
- promoter activity interaction Z-score [5, 15]: -0.429 ± 0.72
- promoter activity interaction Z-score [5, 16]: 0.326 ± 0.28
- promoter activity interaction Z-score [5, 17]: -0.561 ± 0.13
- promoter activity interaction Z-score [5, 18]: -0.919 ± 0.74
- promoter activity interaction Z-score [5, 19]: -0.714 ± 0.18
- promoter activity interaction Z-score [5, 20]: -0.548 ± 0.32
- promoter activity interaction Z-score [5, 21]: -0.858 ± 1
- promoter activity interaction Z-score [5, 22]: -0.93 ± 0.068
- promoter activity interaction Z-score [6, 7]: 0.0222 ± 0.019
- promoter activity interaction Z-score [6, 8]: -0.0752 ± 0.056
- promoter activity interaction Z-score [6, 9]: 0.145 ± 0.063
- promoter activity interaction Z-score [6, 10]: -0.325 ± 0.089
- promoter activity interaction Z-score [6, 11]: -0.173 ± 0.011
- promoter activity interaction Z-score [6, 12]: -0.209 ± 0.049
- promoter activity interaction Z-score [6, 13]: -0.232 ± 0.096
- promoter activity interaction Z-score [6, 14]: -0.288 ± 0.14
- promoter activity interaction Z-score [6, 15]: -0.325 ± 0.11
- promoter activity interaction Z-score [6, 16]: -0.318 ± 0.0051
- promoter activity interaction Z-score [6, 17]: -0.254 ± 0.028
- promoter activity interaction Z-score [6, 18]: -0.236 ± 0.42
- promoter activity interaction Z-score [6, 19]: -0.265 ± 0.017
- promoter activity interaction Z-score [6, 20]: -0.188 ± 0.075
- promoter activity interaction Z-score [6, 21]: -0.556 ± 0.091
- promoter activity interaction Z-score [6, 22]: 0.196
- promoter activity interaction Z-score [1, 7]: 0.175 ± 0.14
- promoter activity interaction Z-score [1, 8]: 0.3 ± 0.76
- promoter activity interaction Z-score [1, 9]: -0.634 ± 0.13
- promoter activity interaction Z-score [1, 10]: -0.127 ± 0.13
- promoter activity interaction Z-score [1, 11]: -0.904 ± 0.76
- promoter activity interaction Z-score [1, 12]: -0.251 ± 0.39
- promoter activity interaction Z-score [1, 13]: -0.77 ± 0.38
- promoter activity interaction Z-score [1, 14]: -0.771 ± 0.63
- promoter activity interaction Z-score [1, 15]: -1.08 ± 0.47
- promoter activity interaction Z-score [1, 16]: -0.183 ± 0.34
- promoter activity interaction Z-score [1, 17]: -0.421 ± 0.15
- promoter activity interaction Z-score [1, 18]: -0.321 ± 0.69
- promoter activity interaction Z-score [1, 19]: -0.273 ± 0.36
- promoter activity interaction Z-score [1, 20]: -0.299 ± 0.51
- promoter activity interaction Z-score [1, 21]: -1.24 ± 0.052
- promoter activity interaction Z-score [1, 22]: -0.245 ± 0.87
